± gives the standard deviation of the averaged measurements. The full ranking holds about 25,000 sequences; the median of “ln(normalized median fluorescence intensity)” is about 8.9, and the highest 2% start at about 10. What follows is part of a selection rich in the highest values, with near analogues and random picks from the rest.
tested on: PfAP2-LT AP2 domain (GST-tagged); assay: gcPBM binding intensity (ln(normalized median fluorescence intensity)); higher = stronger DNA binding
Procedure, shortened: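 GST-fused DNA-binding domains of P. falciparum, expressed in E. coli, were applied at about 25 μg on average for 1 h to an Agilent 4 × 180k array of primer-extended double-stranded 36-bp intergenic genomic probes and negative controls. Binding intensity is the highest Masliner-normalised natural-log median intensity across replicate spots of either probe orientation, measured with Alexa488 anti-GST antibody and a 488 nm scan.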

Sequence | gcPBM binding intensity (ln)
ATAATCCACAAGCACACACACACACCCATATATATA [CACACA_site1268] | 10.1 ± 0.35
ACAGAAAAAAAACACACACACATAATATACATACAT [CACACA_site1932] | 9.82 ± 0.19
AAAAAAAAAAAACACACACACACACTAGTACATACA [CACACA_site4551] | 10.2 ± 0.3
AAATAAAGCACACCGACACACACATATATATATATA [CACACA_site8256] | 10.03 ± 0.057
GCATCGATCAAACATACACACATGGTTAATAAAAAT [CACACA_site8651] | 9.24 ± 0.47
ATAATATATATATAAACACACAAAAAAAATTATATA [CACACA_site1534] | 8.96 ± 0.42
AAAAAAAAAAAAAACACACACATACAGACAAAAATG [CACACA_site83] | 9.7 ± 0.45
AATATAATATAAGGATCACACACAAACACCCATATA [CACACA_site8084] | 9.77 ± 0.2
AAAATTCATATATACACACACGCACATATATATATA [CACACA_site90] | 9.71 ± 0.21
AATAAGTATACACATACACACACACCCAAAAAAAAA [CACACA_site8034] | 10 ± 0.39
TTATAATATATATGTGGTACTTATTTATTTATTTAT [XGTACX_site7572] | 8.72 ± 0.49
CAAAAAATGAAACACACACACACACCCATAAATAAA [CACACA_site1231] | 10.12 ± 0.035
AATAACCACCAACACACACACATATATATATATATA [CACACA_site3540] | 10.2 ± 0.24
AAAATACCCGGACACACACACATATATATATATATT [CACACA_site6137] | 9.88 ± 0.49
ATGTAATATTTACAACGTACAAATTATAAACATATT [XGTACX_site603] | 8.88 ± 0.35
AAGAAAATAAAAAGGTAAATATGTATAAATAAATAA [TGCATGCA_negctrl_site88] | 8.71 ± 0.47
ACCTGAAGAGTCAAACGTACAAATATTATAAAATGA [XGTACX_site3188] | 8.77 ± 0.59
TATATATATATAGACACACACACACCCATATATATA [CACACA_site4117] | 9.94 ± 0.23
AAAAAAAACGGACACACACACATACAAAATATATAT [CACACA_site4910] | 9.99 ± 0.28

Sequence | gcPBM binding intensity (ln)
GGTATACTCAAGTATACACACATATATATATATATA [CACACA_site5746] | 9.64 ± 0.49
TATACAGATATATATACACACATATATATAAATACA [CACACA_site4383] | 9.24 ± 0.39
AATATATCAAAAATTGGATAGTTTCTTATAAAAAAT [CACACA_negctrl_site39] | 8.43 ± 0.46
AATAATAATTTAAAAAGTACATTCTAATAAACACGT [XGTACX_site1444] | 8.78 ± 0.52
ATAAAAATAAAAAGTGTGCACACAAAAATATATATA [GTGCAC_site9931] | 9.62 ± 0.36
TGATTTGTGCCGATTTGTACACATTTATATATATAT [XGTACX_site2154] | 9.13 ± 0.35
TTAATAACAAAATAAACACACATATATAAATACCCA [CACACA_site4960] | 9.11 ± 0.4
TAAATATAAACACAAACACACACATATATATATATA [CACACA_site7978] | 10.04 ± 0.035
TGAATGTAAGAAAATACACACTAGTATAGTAACACC [CACACA_site5131] | 9.24 ± 0.38
GGTATACACAAGTATACACACATATATATATATATA [CACACA_site9063] | 10.16 ± 0.099
ATATAATAGTATATATGTACATATATTTAAATACTA [XGTACX_site1135] | 8.82 ± 0.4
ACCCATATAATATATACACACATATATATATATATA [CACACA_site4731] | 9.855 ± 0.035
TTAATATAAGCAAATACACACACACCGATATATATA [CACACA_site9269] | 9.8 ± 0.26
CATACATACGGACACACACACATATATATATATATA [CACACA_site5598] | 10.3 ± 0.15
TTTATAAACAAATGAACACACAAACATATATATATA [CACACA_site5713] | 9.33 ± 0.24
AATCTGATTTGTATATGTACACAAATATTTTTATTT [XGTACX_site5295] | 8.99 ± 0.53
CATACATACAAACACACACACACACCGATATATATA [CACACA_site8952] | 10.29 ± 0.092
ATAAGGATCAGACACAAACACACATATATATATATA [CACACA_site558] | 10.1 ± 0.13
GTAATCCACAAACACACACACATACACATATATATA [CACACA_site2728] | 9.98 ± 0.19

Sequence | gcPBM binding intensity (ln)
AAGAAGCATAAATGTACACACATATTTATATATTAA [CACACA_site1332] | 9.01 ± 0.43
GTACATACATAAAACACACACATATATATATATATA [CACACA_site1826] | 10.17 ± 0.071
TAAATAAGGAAGGAAACACACATTAAAAAATAAATA [CACACA_site618] | 8.84 ± 0.59
AAAGGATATAGACACACACACACATATATATATATA [CACACA_site2200] | 10.3 ± 0.32
TAAAAATGTAAACACACACACATAAATATATTTTAT [CACACA_site5397] | 9.45 ± 0.26
AAAAAAAACAGACACACACACATAAATATAAATAAA [CACACA_site6214] | 9.74 ± 0.31
AAAAAGATAAAATATACATGCATATATAATATACAT [TGCATGCA_site488] | 8.94 ± 0.4
TTGTATATATTAAATTGTACTTATTTTTTGTATATA [XGTACX_site3251] | 8.64 ± 0.54
TATAATGATGATGATAGTACGTATTAGTATAAAAAA [XGTACX_site9] | 8.81 ± 0.52
TGCATATACGCAAGCACACATATATATATATATATA [CACACA_site1069] | 10.1 ± 0.4
ATATTATATTATATAACACACATTTTTCATAACACT [CACACA_site407] | 8.95 ± 0.34
ATTATATATATGTGCACACAAAAGATATATATATAT [CACACA_site5205] | 9.95 ± 0.26
AAAAATAAAAAAATGACACACATATATATATATATA [CACACA_site2307] | 9.85 ± 0.11
ATCAGATATATATATTGTACATTTATATATAAATCA [XGTACX_site1960] | 8.62 ± 0.46
CAAAAAAAATAAAACACACACACAAAAAAATAAAAA [CACACA_site466] | 9.84 ± 0.31
AAATCGTGCACGGACACATGCAGTAGCCGAGAATTA [TGCATGCA_site733] | 9.12 ± 0.38
ACCTATTTCAAACACACACACACACCCACAAACATA [CACACA_site977] | 10.1 ± 0.33
TATAAATATACAAAGGTGCATAAAAAGTTATGTTTT [GTGCAC_site9832] | 8.72 ± 0.44
CACACCCACCAACACACACACAAAAAAAAAAAGAAA [CACACA_site500] | 9.56 ± 0.47

Source: the supplement of paper PMC11417369
